In PubChem BioAssay AID2102 (Southern Research Specialized Biocontainment Screening …, 2009):
The campaign covered roughly 1,100 compounds. About 210 (19%) were called active. The rule behind the calls is not given here. The list is a sample of the results. Entries with a potency or affinity are not part of this list.

Test: cell viability loss from selected hits – cytotoxicity control for SV40 T antigen inhibitor project, dose response (AID 2102);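 note: cells exposed to compounds for 72 hours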
Settings: Host cell viability cytotoxicity counter-screen; series mostly up to 50 µM

| Compound | outcome |
| --- | --- |
| Cc1nnc(N/N=C/c2c(O)n(-c3cccc(C(F)(F)F)c3)c(=O)c3ccccc23)[nH]c1=O | inactive |
| COc1ccc(-c2cc(=O)oc3c(O)c(O)ccc23)cc1 | inactive |
| O=C1CCCC/C1=C\Nc1ccc(O)cc1 | inactive |
| O=c1cc(CN2CCN(Cc3ccccc3)CC2)c2ccc(O)c(O)c2o1 | inactive |
| Oc1cnn(-c2ccccc2)c1 | inactive |
| Nc1cc(CN2C(=O)c3ccccc3C2=O)cc(Cl)c1O | inactive |
| COc1cc(/C=N/Nc2ccnc(=O)[nH]2)ccc1O | inactive |
| COc1ccc(NC2CCCN(C(=O)c3ccc(OC)cc3OC)C2)cc1 (configuration not stated) | inactive |
| COc1ccc(NC2CCCN(C(=O)CCn3cccn3)C2)cc1 (configuration not stated) | inactive |
| COc1cc(/C=N/NC(=O)c2c(-c3ccccc3)noc2C)ccc1O | inactive |
| C/C(CC(=O)Nc1ccc2ccccc2c1)=N\NC(=O)c1ccc(O)c(O)c1 | inactive |
| O=C(Nc1ccc(O)cc1)C1CC=CCC1 (configuration not stated) | inactive |
| Cc1ccc(S(=O)(=O)N2CCN(CC(=O)N/N=C\c3ccc(O)c(O)c3)CC2)cc1 | inactive |
| CC(C)C(=O)c1ccc(O)c(O)c1 | inactive |
| CCCSc1nc(O)c(C(c2ccc(OC)c(O)c2)c2c(O)nc(SCCC)n(C)c2=O)c(=O)n1C | inactive |
| COc1cc(Cn2nnc3ccccc32)ccc1O | inactive |
| Cc1ccc2c(c1C)NC(C(=O)O)C1CC=CC21 (configuration not stated) | inactive |
| CC(/C=N/n1c(-c2n[nH]c3c2CCC3)n[nH]c1=S)=C\c1ccco1 | inactive |
| Nc1nc(-c2cccs2)c(NC(=O)c2ccccc2)s1 | inactive |
| O=C1CNC(=S)N1CCc1ccc(O)c(O)c1 | inactive |
| N#CC1=C2SCN(Cc3ccco3)CN2C(=O)CC1c1ccc(Cl)cc1 (configuration not stated) | inactive |
| O=C(N/N=C/c1ccc(O)c(O)c1)c1cc(-c2ccccc2)nc2ccccc12 | inactive |
| CCn1c(/C=C/c2ccc(O)c(O)c2)nc2ccccc2c1=O | inactive |
| Cc1cc(SCC(=O)N/N=C/c2ccc(O)c(O)c2)nc2ccccc12 | inactive |
| O=C(CSc1nc2ccccc2o1)N/N=C/c1ccc(O)c(O)c1 | inactive |
| O=C1ON=C(c2ccccc2)/C1=C/c1ccc(O)c(O)c1 | inactive |

| Compound | outcome |
| --- | --- |
| O=C1C=CC(=O)N1c1ccc(O)cc1 | inactive |
| Cc1nc(Cl)cc(N/N=C/c2ccc(O)cc2)n1 | inactive |
| CCOc1ccc(N2Nc3n[nH]c(N)c3N2)cc1 | inactive |
| Cc1c(NC(=O)CN2CCN(c3ccc(O)cc3)CC2)c(=O)n(-c2ccccc2)n1C | inactive |
| O=C1CC(N2CCN(c3ccc(O)cc3)CC2)C(=O)N1Cc1cccs1 (configuration not stated) | inactive |
| Cc1nc2ccc(N=NN(C)C)cc2[nH]1 | inactive |
| O=C(Cn1c(=O)oc2ccccc21)Nc1n[nH]c(=S)s1 | inactive |
| Cc1cc(C)c2c(CCl)cc(=O)oc2c1 | inactive |
| CCSS(=O)(=O)c1cccc2cccnc12 | inactive |
| O=C1/C(=C/c2ccncc2)SC(=S)N1Nc1ccccc1 | inactive |
| CCc1cc2c(Nc3ccc(O)cc3)nc(C)nc2s1 | inactive |
| Cc1cc(NC(=O)CN2CCN(c3ccc(O)cc3)CC2)no1 | inactive |
| COc1ccc(N2CCN(C(=O)CN(c3ccccc3)S(C)(=O)=O)CC2)cc1 | inactive |
| O=C(c1ccc2ncsc2c1)N1CCN(c2ccc(O)cc2)CC1 | inactive |
| O=C(C1CC1)N1CCN(c2ccc(O)cc2)CC1 | inactive |
| CCOC(=O)N1CCN(c2ccc(O)cc2)CC1 | inactive |
| O=C(CCC(=O)N1CCN(c2ccc(O)cc2)CC1)c1cccs1 | inactive |
| CNC(=O)c1ccc(-c2sc3nc(N4CCOCC4)c4c(c3c2N)CC(C)(C)OC4)o1 | inactive |
| CN1CC(C(=O)O)Cc2c1ccc1ccccc21 (configuration not stated) | inactive |
| COc1cc(C(=O)Nc2ccc(O)cc2)ccc1OC(C)=O | inactive |
| CN(C)c1ccc(NC(N)=S)cc1 | inactive |
| COc1cc(/C=N/NC(=O)c2cccc(S(=O)(=O)N3CCCC3)c2)ccc1O | inactive |
| Cc1nc(-c2ccc(O)c(O)c2)cs1 | inactive |
| Cc1ccc(S(=O)(=O)Nc2nc(C)cc(N/N=C/c3ccc(O)cc3)n2)cc1 | inactive |
| CCOc1cc(/C=C2\SC(=O)N=C2N)ccc1O | inactive |
| Nc1nc2ccc(N3CCOCC3)cc2s1 | inactive |

| Compound | outcome |
| --- | --- |
| COc1cc(C(=O)Nc2ccc(N(C)C)cc2)cc(OC)c1OC | inactive |
| Oc1ccc(-c2csc(Nc3ccccn3)n2)cc1O | inactive |
| CN(C)c1ccc(Nc2nc(-c3cccnc3)cs2)cc1 | inactive |
| CC(C)c1ccc(S(=O)(=O)N2CCN(CCC(=O)Nc3ccc(N(C)C)cc3)CC2)cc1 | inactive |
| Cc1cc(C)nc(SCc2cc(=O)c(OC(=O)c3ccc(S(=O)(=O)N4CCCC4)cc3)co2)n1 | inactive |
| CC(=O)c1cccc(S(=O)(=O)N2CCCC(c3nc(-c4ccc(C)o4)no3)C2)c1 (configuration not stated) | inactive |
| Nc1nc(-c2ccco2)cs1 | inactive |
| Cc1ccsc1/C=N/n1c(-c2cccnc2)n[nH]c1=S | inactive |
| COc1cc(/C=N/NC(=O)c2ccoc2C)cc(OC)c1O | inactive |
| O=C(CCN1C(=O)/C(=C\c2ccco2)SC1=S)Nc1ccc(C(=O)O)c(O)c1 | inactive |
| O=C(CCN1C(=O)/C(=C/c2ccco2)SC1=S)Nc1ccc(C(=O)O)c(O)c1 | inactive |
| COc1cc(/C=N/NC(=O)CSc2ccccn2)ccc1O | inactive |
| Cc1ccc(NC(=O)CN2C(=O)N/C(=C\c3cccn3-c3cccc(C(=O)O)c3)C2=O)cc1 | inactive |
| CN(C)c1ccc(N2C(=O)CC(Nc3ccc(N4CCOCC4)cc3)C2=O)cc1 (configuration not stated) | inactive |
| Oc1ccc(/C=N/Nc2nccnc2Cl)cc1 | inactive |
| Cc1cc(O)ccc1N/C=C1\CCCC1=O | inactive |
| CC1(C)N([O-])c2cc([N+](=O)[O-])ccc2[N+]1=O | inactive |
| O=c1c2c([N+](=O)[O-])cc([N+](=O)[O-])cc2sn1Cc1ccccc1 | inactive |
| Cn1c(SCC(=O)c2ccc(O)c(O)c2)nnc1-c1cccs1 | inactive |
| O=c1cc(-c2ccc(Br)cc2)[nH][nH]1 | inactive |
| O=C(NC(=S)Nc1ccc(O)cc1)c1ccccc1Cl | inactive |
| COc1cc(/C=N/Nc2nc3ccccc3[nH]2)cc(OC)c1O | inactive |
| Nc1ccc2nc(CCCCCCCCc3nc4ccc(N)cc4[nH]3)[nH]c2c1 | inactive |
| Cc1ccnc(-n2sc3ccccc3c2=O)n1 | inactive |
| O=c1c2ccccc2sn1-c1nccs1 | inactive |
